Laboratory results published in PubChem BioAssay AID493169 (National Center for Advancing Translational Sciences (NCATS), 2011).
Records with an inconclusive call do not appear. Calls of active or inactive are those of the source. Calls follow the shape of the dose curve; as a rule, active = well fitted inhibition curve with a large enough effect; inconclusive = small, poorly fitted or top-dose-only effect; inactive = flat fitted curve, though single readings scatter.

experiment: CHOP2 Reporter Counterscreen Assay for Inhibitors of Ubiquitin-specific Protease USP2a; settings: purified enterokinase, fluorogenic substrate, 485/531 nm; series mostly up to 38.3 µM; activity change, negative = inhibition: at the top concentration;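 also: activated enterokinase alone at 50 pM in a cell-free format rather than USP2a or CHOP2; nearly all actives have a fitted effect of over 55% in size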
Description: NIH Molecular Libraries Probe Centers Network [MLPCN] NIH Chemical Genomics Center [NCGC] MLPCN Grant: XO1-MH079852-01 PI Name: Nicholson, Ben. Progenra Inc, Malvern, PA NCGC Assay Overview: Homeostasis of cellular proteins is maintained through a combination of synthesis and degradation. The pathway that accounts for the majority of protein degradation is the ubiquitin-proteasomal pathway. Ubiquitin (Ub) is highly conserved in all cells and the generation of a multi-Ub chain typically targets proteins for degradation by the proteasome. However, ubiquitination is highly reversible and dynamic. Deubiquitination, the reverse process, is catalyzed through the action of enzymes referred to as isopeptidases or deubiquitinating enzymes (DUBs). This group of enzymes is collectively responsible for maintaining adequate pools of free ubiquitin and regulating the ubiquitination status of cellular proteins. The class of DUBs referred to as the ubiquitin-specific proteases (USP) family functions endoproteolytically to cleave Ub chains from a wide range of protein substrates. USP2a deubiquitinates fatty acid synthase (FASN) which has recently been identified as an emerging oncology target. To identify inhibitors of USP2a a cell-free assay was employed. This assay is a counterscreen against the reporter enzyme used to measure USP2a activity in the primary qHTS assay. The reporter enzyme is a protease (enterokinase, EK; EC 3.4.21.9), which is activated when a Ub sequence is cleaved by USP2a. The counterscreen assay is performed in the same buffer and conditions as the primary USP2a coupled assay but uses fully activated EK alone. The assay gives a fluorescent read-out at excitation/emission wavelengths of 485/531. The assay was provided by Progenra, Inc. and has been licensed for sale by LifeSensors, Inc.
NCGC Assay Protocol: The assay buffer, prepared fresh at the day of the assay, contains 20mM Tris-HCl pH 8.0, 2mM CaCl2, 2mM beta-Mercaptoethanol, 0.05% CHAPS. 3uL of 100 pM EK (50 pM final) was dispensed into a medium-binding black solid Kalypsys 1,536 well plate using the Kalypsys dispenser. The assay plate was then pinned with 23nL compounds in DMSO with the Kalypsys pintool in columns 5-48 (0.3% final DMSO concentration). The negative control was buffer/DMSO only in column 3. The assay plate is incubated at RT for 30min. Subsequently, 3uL of reporter substrate (25nM final) were dispensed into the plate using the Kalypsys dispenser. Plates were read after 10 min at RT on a ViewLux (Perkin Elmer) plate reader using the following wavelengths: Ex 485nm /Em 531nm. Data were normalized to the AC100 inhibition (buffer alone). Concentration-response curves were fitted to the normalized data and the concentration-response curves were then classified based on curve quality (r2), response magnitude and degree of measured activity. The time zero reading was used to flag fluorescence artifacts.
% is scaled to controls: 0 for no effect and ±100 for the full control effect; potency is read from the fitted curve at half-maximal effect.

For `CCC/C(O)=C1\C(=O)CC(C)(C)CC1=Nc1ccc(OC)cc1OC`, which “activity change, negative = inhibition” value is on record?
Its value is 1.13% (inactive).

For `CCOc1ccc(NC(=O)c2ccc(NC(=O)COC(=O)c3ccc(NC(=O)CC#N)cc3)cc2)cc1`, which Potency is on record?
Its Potency is 2.82 µM (active).

Which “activity change, negative = inhibition” value does the source give for `Cc1cc(C)c2c(N=CN(C)C)c(C(=O)N3CCN(c4ncccn4)CC3)sc2n1` here?
Its value is 3.03% (inactive).

With `COc1ccc(-c2cc(C(F)(F)F)nc(S(C)(=O)=O)n2)cc1` as the compound, how does the “activity change, negative = inhibition” value read?
Its value is -3.17% (inactive).

With `CCCCC(OC(=O)c1cc2occc2n1C)C(=O)NCC1CCCO1` (stereo not given) as the compound, how does the “activity change, negative = inhibition” value read?
The value was 1.57% (inactive).

With `O=C1NC[C@@H](c2ccccc2)OC(=O)[C@@H](Cc2ccc(F)cc2)CC/C=C/C[C@@H]1CC(=O)N(CCO)Cc1ccccc1` as the compound, how does the “activity change, negative = inhibition” value read?
The value was -2.43% (inactive).

For `COc1cc(/C=C/C(=O)OCC(=O)NC(=O)NCc2ccco2)ccc1OC(F)F`, which “activity change, negative = inhibition” value is on record?
The value was -19.8% (inactive).

With `Cc1cccn2c(=O)c3cc(C(=O)NCCN4CCOCC4)c(=N)n(CCN4CCOCC4)c3nc12` as the compound, how does the “activity change, negative = inhibition” value read?
Its value is -17.7% (inactive).

Which “activity change, negative = inhibition” value does the source give for `COc1cccc(NC(=O)c2ccccc2-c2nc(-c3cccc(C)c3)no2)c1` here?
The value was -4.15% (inactive).

Which “activity change, negative = inhibition” value does the source give for `CC(=O)N1CCCc2cc(S(=O)(=O)CCC(=O)N3CCN(c4cccc(C)c4)C(C)C3)ccc21` (stereo not given) here?
The value was -0.373% (inactive).

Which “activity change, negative = inhibition” value does the source give for `CC(=O)C1=C(O)C(=O)N(c2nnn(C)n2)C1c1cccs1` (stereo not given) here?
Its value is -0.348% (inactive).

With `COc1ccc(/C=C2/SC(=S)N(c3ccc(S(=O)(=O)Nc4nccs4)cc3)C2=O)cc1` as the compound, how does the Potency read?
Its Potency is 11.2 µM (active).

Which “activity change, negative = inhibition” value does the source give for `CCOc1ccc(-c2ccc(/C=C3/C(=N)N4C(C)=CSC4=NC3=O)o2)c([N+](=O)[O-])c1` here?
Its value is -15.5% (inactive).

With `CCCc1cc(=O)oc2cc(C)c(CN3CCCC3)c(O)c12` as the compound, how does the “activity change, negative = inhibition” value read?
The value was 8.44% (inactive).

Which “activity change, negative = inhibition” value does the source give for `COc1ccc(NC(=O)C2CC(=O)OC2c2ccccc2)cc1` (stereo not given) here?
Its value is 0.309% (inactive).

Which “activity change, negative = inhibition” value does the source give for `O=c1/c(=C/c2ccco2)sc2n1CN(c1cccc(Br)c1)CN=2` here?
The value was -0.633% (inactive).

Which “activity change, negative = inhibition” value does the source give for `Nc1c(C(=O)Nc2ccc(Cl)cc2)oc2ccccc12` here?
The value was -5.29% (inactive).

For `COc1ccc(OCC(=O)Nc2ccccc2OC)cc1`, which “activity change, negative = inhibition” value is on record?
Its value is 9.5% (inactive).

For `CCc1cc(C(=O)N=Nc2c(O)[nH]c3ccc([N+](=O)[O-])cc23)c2ccccc2n1`, which Potency is on record?
Its Potency is 8.91 µM (active).

For `Cc1ccc(OCC(=O)Nc2ccc(N3CCCC3)cc2)cc1C`, which Potency is on record?
The Potency was 10 µM (active).

For `O=C1CCCc2nc(N3CCN(c4ccccc4)CC3)ncc21`, which “activity change, negative = inhibition” value is on record?
The value was 3.25% (inactive).

For `O=C(NC12CC3CC(CC(C3)C1)C2)C1=COCCO1`, which “activity change, negative = inhibition” value is on record?
Its value is -0.965% (inactive).

Which Potency does the source give for `COC(=O)c1[nH]c2ccc(C)cc2c1NC(=O)CN1CCCc2ccccc21` here?
Its Potency is 10 µM (active).

Which Potency does the source give for `Cc1cccc(N=C2NC(=O)/C(=C/C=C/c3ccco3)S2)c1` here?
The Potency was 10 µM (active).

With `COc1ccc(C(=O)Nc2ccc(N3CCCC3)cc2)cc1OC` as the compound, how does the “activity change, negative = inhibition” value read?
The value was 0.701% (inactive).

With `CCOC(=O)N1CCN(S(=O)(=O)c2ccc(C)cc2)C1c1ccc(OC)cc1` (stereo not given) as the compound, how does the “activity change, negative = inhibition” value read?
The value was 1.57% (inactive).

With `C#CCOCCOCCOCCNc1nc(N2CCN(C(=O)CCCCCCCCCCNC(=O)[C@H](CO)n3cc(CCCSC)nn3)CC2)nc(N2CCN(C(=O)CCCCCCCCCCNC(=O)[C@H](CCCN=C(N)N)n3cc(C[C@@H](C)CC)nn3)CC2)n1` as the compound, how does the Potency read?
The Potency was 3.98 µM (active).

For `C=CC#CC[N+]1(CC#Cc2ccccc2)CCOCC1`, which Potency is on record?
The Potency was 2.24 µM (active).

For `Cc1cc(C)c(NC(=O)C[N+](C)(C)CC(O)COc2cccc3ccccc23)c(C)c1` (stereo not given), which “activity change, negative = inhibition” value is on record?
Its value is -4.33% (inactive).

With `O=C(Cc1cc(=O)[nH]c(=O)[nH]1)NCC1CCCO1` (stereo not given) as the compound, how does the “activity change, negative = inhibition” value read?
The value was 0.989% (inactive).

For `CC1(C)CC(=O)C2=C(C1)NCN(CCCN1CCOCC1)C2`, which “activity change, negative = inhibition” value is on record?
Its value is 2.72% (inactive).

With `O=C(NCCN1C(=O)CSC1=O)C1CC(=O)N(c2ccccc2)C1` (stereo not given) as the compound, how does the “activity change, negative = inhibition” value read?
The value was 4.98% (inactive).

Which “activity change, negative = inhibition” value does the source give for `O=C(Nc1ccc(Oc2ccc(Cl)cc2)cc1)c1ncn[nH]1` here?
Its value is 4.42% (inactive).

With `C=CC[C@@H](CC(=O)N(CCO)Cc1ccccc1)C(=O)NCCOC(=O)[C@H](CC=C)CC(=O)OC(C)(C)C` as the compound, how does the “activity change, negative = inhibition” value read?
The value was 4.41% (inactive).

With `NC1=NC2(CCC(c3ccccc3)CC2)n2c(nc3ccccc32)N1` (stereo not given) as the compound, how does the “activity change, negative = inhibition” value read?
Its value is -0.14% (inactive).

Which “activity change, negative = inhibition” value does the source give for `CCCCc1ccc(/C=C2/C(=O)ON=C2c2ccccc2)s1` here?
The value was -1.37% (inactive).

With `CCc1c(O)nc(SCC(=O)Nc2ccccc2OC)[nH]c1=O` as the compound, how does the “activity change, negative = inhibition” value read?
The value was 0.165% (inactive).

Which Potency does the source give for `O=C(CCCN1C(=O)/C(=C\c2ccco2)SC1=S)Nc1ccc(O)cc1C(=O)O` here?
Its Potency is 12.6 µM (active).

Which “activity change, negative = inhibition” value does the source give for `Cn1c(=O)c2c(nc(CN3CCN(C(=O)c4ccco4)CC3)n2CCCc2ccccc2)n(C)c1=O` here?
Its value is 4.23% (inactive).

For `CN(c1ccccc1)S(=O)(=O)c1ccc(Cl)c(C(=O)NCCc2c[nH]c3ccccc23)c1`, which “activity change, negative = inhibition” value is on record?
Its value is -0.834% (inactive).
